Laboratory results taken from PubChem BioAssay AID1851 (National Center for Advancing Translational Sciences (NCATS), 2009).
Hit rate of the full screen: of about 16,000 compounds, about 4,000 (25%) were called active. Not shown: some 26% with an inconclusive outcome. The call rests on the fitted dose curve; in most records, active means well fitted curve in the direction sought with a large enough effect; inconclusive means small, poorly fitted or top-dose-only effect, or effect the other way; inactive means no such curve, though single readings can be large or run the other way. The list is a sample of the results.

target: Cytochrome P450 2C9 (Homo sapiens) (UniProt P11712); assay: Cytochrome panel assay with activity outcomes; conditions: recombinant CYP, pro-luciferin dealkylation, luminescence, p450-cyp2c9; series mostly up to 57.1 µM; activity, negative = inhibition: at the top concentration
Sequence (P11712 whole entry, looked up): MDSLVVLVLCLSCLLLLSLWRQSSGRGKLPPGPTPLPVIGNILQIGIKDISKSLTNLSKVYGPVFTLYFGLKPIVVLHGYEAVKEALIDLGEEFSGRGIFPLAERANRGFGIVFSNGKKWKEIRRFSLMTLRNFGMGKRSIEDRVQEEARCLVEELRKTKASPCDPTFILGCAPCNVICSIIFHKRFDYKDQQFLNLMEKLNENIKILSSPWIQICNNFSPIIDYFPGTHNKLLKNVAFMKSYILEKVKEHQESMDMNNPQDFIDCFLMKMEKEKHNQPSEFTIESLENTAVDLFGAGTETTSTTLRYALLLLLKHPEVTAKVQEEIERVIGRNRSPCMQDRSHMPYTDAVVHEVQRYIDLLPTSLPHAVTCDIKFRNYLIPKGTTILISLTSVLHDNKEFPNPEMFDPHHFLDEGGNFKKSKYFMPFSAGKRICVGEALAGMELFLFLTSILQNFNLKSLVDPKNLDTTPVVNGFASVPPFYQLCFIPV
On the % scale 0 is the no-effect control and ±100 the full control effect.

AC50, active:
Cc1nn(Cc2c(F)c(F)c(F)c(F)c2F)c(C)c1NC(=O)c1cccc(COc2ccc(Cl)cc2)c1 2.82 µM
c1ccc2cc(Sc3ncnc4c3oc3ccccc34)ccc2c1 10 µM
O=C(COC(=O)c1ccccc1Nc1cccc(C(F)(F)F)c1)NCc1ccco1 3.16 µM
Cc1ccc(NC(=O)N(Cc2ccco2)C(C)c2ccco2)cc1C (stereo unspecified) 12.6 µM
CCCCNC(=O)CSc1nc2cc(OC)c(OC)cc2c(=O)n1Cc1ccc(OC)cc1 2.24 µM
CC(C)C1NC(=S)N(Cc2ccccc2)C1=O (stereo unspecified) 8.91 µM
CCC/C=C(\CCC)C(NC(=O)c1cccs1)c1ccc(C(=O)OC)cc1 (stereo unspecified) 2 µM
Cc1cc(C)c(C#N)c(OCC(=O)c2ccc(Br)cc2)n1 10 µM
O=C1C=C(c2cccs2)CC(c2cccs2)C1n1cnc([N+](=O)[O-])c1 (stereo unspecified) 14.1 µM
O=C1C=C(Nc2ccc(Cl)cc2)CC(c2ccc(Cl)cc2)C1 (stereo unspecified) 10 µM
O=C(CSCc1ccccc1)Nc1ccc(S(=O)(=O)N2CCOCC2)cc1 10 µM
Cc1ccc(/C(N)=N/OC(=O)Cc2cccs2)cc1 7.08 µM
CCOC(=O)Cc1c(C)nc2c(C#N)c[nH]n2c1=O 12.6 µM
Cc1ccc(CC(=O)N2CCN(c3cccc(C(F)(F)F)c3)CC2)cc1 14.1 µM
O=C(NC(NCc1ccccc1)C(Cl)(Cl)Cl)c1cccnc1 (stereo unspecified) 14.1 µM
CCOC(=O)CSc1nnc(CSc2nc3sc4c(c3c(=O)[nH]2)CCCC4)n1-c1ccccc1 5.01 µM
Cc1sc2nc(C3CC3)nc(SCC(=O)N3CC(=O)Nc4ccccc43)c2c1C 1 µM
O=S(=O)(c1ccccc1)N1CCC2(CCCN(c3ncccn3)C2)CC1 1 µM
O=C(Nc1ccccc1N1CCN(C(=O)c2ccc(Cl)cc2)CC1)c1cc(Br)ccc1Cl 3.98 µM
N#Cc1cccc(-c2nc3cnc(Oc4cccc(Cl)c4)nc3n(C3CC3)c2=O)c1 3.16 µM
O=C1N=C(N2CCC(Cc3ccccc3)CC2)S/C1=C/c1cn[nH]c1-c1ccccc1 0.447 µM
Cc1ccccc1NC(=O)C(C)c1cccc(C(=O)c2ccccc2)c1 (stereo unspecified) 3.16 µM
NC(=O)Cn1c(=O)n(Cc2ccco2)c(=O)c2c3c(sc21)CCCCC3 11.2 µM
CC1(c2ccccc2)NC(=O)N(CC(=O)NCCC2=CCCCC2)C1=O (stereo unspecified) 25.1 µM
COc1ccc(-c2csc(N3C(=N)SCC3=O)n2)cc1 3.55 µM
O=S(=O)(c1cnccc1N1CCN(/N=C/c2ccccc2)CC1)N1CCCCC1 17.8 µM
N#Cc1c(-c2ccccc2)ccnc1Oc1ccccc1 7.08 µM
O=C1C2=C(NC(=S)NC2c2ccc(Cl)cc2)NC(c2ccc(Cl)cc2)N1c1ccc(Cl)cc1 (stereo unspecified) 11.2 µM
COc1ccc(Cc2nnc(NC(=O)c3ccco3)s2)cc1 2.82 µM
CC(=O)[C@@H]1[C@@H]2C(=O)N(C3CCCCC3)C(=O)[C@@H]2C2c3ccccc3C=CN21 (stereo partly specified) 15.8 µM
CCOC(=O)c1ccc(S(=O)(=O)Nc2ccc3cn[nH]c3c2)cc1 0.794 µM
O=C(Nc1ccccc1[N+](=O)[O-])C1C(c2ccccc2)=C1c1ccccc1 6.31 µM
Cc1ccc(N=Nc2c(N)n(-c3ccccc3)[nH]c2=O)cc1 7.94 µM
CCOC(=O)c1sc(NC(C)=O)nc1-c1ccccc1 31.6 µM
COc1ccc(/C=C2\CCCC3C2=NN(C(=O)c2ccco2)C3c2ccc(OC)c(OC)c2)cc1OC (stereo unspecified) 11.2 µM
COc1cc(OC)c(NC(=S)Nc2cccc(C(C)=O)c2)cc1Cl 5.01 µM
O=C1/C(=C\c2ccc(Br)o2)SC(=Nc2ccccc2)N1c1ccccc1 0.398 µM

AC50, inactive:
CCCOc1ccc(OCCNC2CCCC2)cc1
O=c1c(Oc2ccccc2Br)c(C(F)(F)F)oc2c(CN3CCCC3)c(O)ccc12

activity, negative = inhibition, inactive:
C=CCOc1ccc2cccc(/C=N/NC(=O)c3cc4cc([N+](=O)[O-])ccc4s3)c2c1 -31.2%
Cc1cc(C(F)F)n2nc(C(=O)Nc3cccnc3Cl)nc2n1 -21.3%
COc1ccc(/C(O)=C2/C(=O)C(=O)N(CCCC(=O)O)C2c2ccc(OC)cc2)cc1 (stereo unspecified) -15.5%
COc1ccc(-c2nc3cnc(N4CCOCC4)nc3n(CCc3ccccc3)c2=O)cc1 -27.3%
CC(=O)OCC(=O)[C@@]1(O)CC[C@@H]2[C@H]3CCC4=CC(=O)C=C[C@]4(C)[C@]3(F)[C@@H](O)C[C@@]21C -6.12% [at 25.6 µM]
Fc1ccc(Nc2nc(-c3ccoc3)nc3ccccc23)cc1 8.98% [at 2.29 µM]
O=C(O)c1c2ccccc2cc2ccccc12 -19.8%
CC(C)CC(=O)Nc1sc2c(c1C#N)CC(C)(C)NC2(C)C -27.1%
O=[N+]([O-])c1cccc2cn[nH]c12 3.18%
COCC(=O)N1CCC2(CC1)CN(C(=O)Nc1ccc(OC)cc1)C2 -5.72%
CCOC(=O)c1oc2ccccc2c1NC(=O)c1ccc2c(c1)OCO2 -7.45%
Oc1ccccc1CNn1cnnc1 -7.99%
NC(=NCc1ccc(Cl)c(Cl)c1)NC(=O)c1nc(Cl)c(N)nc1N -18.8%
c1ccc(-c2nnn(CCN3CCCCC3)n2)cc1 3.45% [at 11.4 µM]
Cc1cnc(CNc2cc(-c3ccoc3)ncn2)cn1 10.6% [at 2.29 µM]
COc1ncc2nc(-c3cc(F)cc(F)c3)c(=O)n(-c3ccccc3)c2n1 -1.98%
C[C@@H]1C(=O)N(C)C(=O)c2nc[nH]c21 11.7%
CCOc1ccc(NC(=O)N2CCC(c3ccc(C)cc3)C2)cc1 (stereo unspecified) -27.4%
Cc1cccc(OCC(=O)N2CCC(N3CCCCCC3)CC2)c1 -26.9%
COc1ccc(C(C(=O)NC2CCCCC2)N(C(=O)c2sc(C)nc2C)c2ccc(C(C)=O)cc2)cc1 (stereo unspecified) -11.5%
COc1ccc(C[C@H](N)C(=O)N[C@@H]2[C@H](O)[C@H](n3cnc4c(N(C)C)ncnc43)O[C@@H]2CO)cc1 -0.46% [at 25.6 µM]
O=C(c1cccc(F)c1)N1CCC[C@@]2(CCN(c3ccncc3)C2)C1 -15.9%
CCCCN(CC)C(=O)Cc1ccccc1OC -33.3%
O=C(Nc1ccc2ccccc2c1)c1onc2c1CCCC2 -24.2%
COc1ncc2nc(-c3cccs3)c(=O)n(Cc3ccc(F)cc3)c2n1 -20.3%
O=c1[nH][nH]c(C(F)(F)F)c1C=Nc1ccccc1Cl -29.7%
CN(C)CCNS(=O)(=O)N(C)C 11.3% [at 11.4 µM]
O=C(Cc1ccccc1)NC1CCN(S(=O)(=O)c2ccc(C(=O)O)cc2)CC1 -17.5%
CCC[C@H](Sc1nc(N)nc2nc[nH]c12)C(=O)O -1.85% [at 11.4 µM]
CCn1c(=O)cc(SCC(=O)N2CCN(C(=O)c3ccco3)CC2)c2ccccc21 2.34%
C[C@@H](c1ccccc1)N1C(=O)[C@H]2[C@H]3[C@H](O)[C@H](O)C/C(=N/OCc4ccccc4)[C@@H]3CC[C@@H]2C1=O -23.4% [at 11.4 µM]
COc1cc([C@H](O)C(=O)O)ccc1O 13.8%
O=C(c1ccco1)N1CCN(C(=O)c2nn3cccnc3c2Cl)CC1 -8.31%
CCCCSc1nc(C)cc(NC(=S)Nc2ccc(OC)cc2)n1 -28%
Cc1cc(=O)[nH]c2ccccc12 25.9%
O=C(O)[C@@H]1[C@@H](C(=O)NCc2cccnc2)[C@@H]2C=C[C@@H]1O2 0.756% [at 11.4 µM]
COc1ccc(-c2nc3cnc(N(C)C)nc3n(Cc3cccs3)c2=O)cc1 17.4%
Cc1noc(C)c1C(=O)N1CCC2(CCCN(c3ccncc3)C2)CC1 9.67%
CCC(C)NS(=O)(=O)c1ccc(OCC(=O)NCC2CCCO2)cc1 (stereo unspecified) -20%
CN(Cc1ccco1)c1cc(-c2ccccc2C(F)(F)F)ncn1 9.45% [at 2.29 µM]
CCOC(=O)c1sc2nc3c(cc2c1N)COC(C(C)C)C3 (stereo unspecified) -14.7%
Clc1ccccc1-c1nc(N2CCNCC2)c2ccccc2n1 2.98% [at 2.29 µM]
O[C@H](COc1ccccc1)CN1CCCCC1 9.06% [at 11.4 µM]
Clc1ccc2c(c1)C(N1CCNCC1)=Nc1ccccc1O2 -8.46% [at 25.6 µM]
O=c1c(-c2ccc(F)cc2)nc2cnc(Nc3ccccc3)nc2n1Cc1cccs1 -6.62%
O=C(c1csnn1)N1CCC2(CC1)CCN(c1ccccc1)CC2 15.3%
CCCCCCCCCCCCCCCCCCOC[C@@H](COP(=O)([O-])OCC[N+](C)(C)C)OC 11.6%
O=C(Nc1cccc(F)c1)N1CC[C@@]2(CCCN(C(=O)c3cc(C(F)(F)F)cc(C(F)(F)F)c3)C2)C1 6.64%
COc1ncc2nc(-c3ccc(F)cc3)c(=O)n(Cc3ccc(F)cc3)c2n1 -4.72%
O=C(CCCc1ccccn1)c1ccccc1 -17.1% [at 11.4 µM]
CC1CCC(C(=O)NC(C(=O)N2CCC(N3CCCCC3)CC2)C(C)C)CC1 (stereo unspecified) -14.4%
c1ncc(-c2ccoc2)c(NC2CC2)n1 5.65% [at 2.29 µM]
CS(=O)(=O)N1CCC2(CC1)CN(C(=O)Nc1cccc(C#N)c1)C2 -4.82%
CO[C@H]1COC(=O)CCC[C@@H](C)[C@H](OC)COC(=O)[C@H]2CCCN2C(=O)C/C=C\[C@@H]1C 5.44% [at 11.4 µM]
CC1=CC(=O)C=CC1(C)C(Cl)(Cl)Cl (stereo unspecified) -19.5%
c1ccc(NCCSc2nc3ccccc3s2)cc1 -12.4% [at 11.4 µM]
C[C@H]1CN(S(=O)(=O)c2cccc3cnccc23)CCN1 9.32%
